Test results from PubChem BioAssay AID1159580 (chemical genetic matrix, 2015).
“And” between values parts separate entries of the source, which are not always exact repeats. Equal values may be shown once. Hit rate of the full screen: of about 5,500 compounds, about 2,000 (36%) were called active. Inconclusive results (about 18%) are left out. No stated cut-off is given here; in the data, active means normalized growth mostly below about 0.91 (no sharp cut-off); inconclusive means no clear call, values can overlap the other calls; inactive means mostly above about 0.92. This is one part of the list.

Experiment: chemical genetic growth profiling, strain panel (AID 1159580);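 further: tested at 20 µM; growth read once vehicle control cultures reached saturation at 30 °C; 1 = growth at the plate median or of vehicle wells; lower values mean less growth of the strain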
Details: S. cerevisiae deletion strains, growth OD

Measured: normalized growth

NCC(CC(=O)O)c1ccc(Cl)cc1 (configuration not stated)
inactive: locus YAL013W, strain DEP1, hits give low values 1.02 | locus YAL021C, strain ccr4, hits give low values 0.99 | locus YAL026C, strain drs2, hits give low values 0.997 | locus YAL030W, strain snc1, hits give low values 1 | locus YAL040C, strain CLN3, hits give low values 1.03 | locus YBL061C, strain skt5, hits give low values 1 | locus YBR009C, strain hhf1, hits give low values 0.968 | locus YBR021W, strain FUR4, hits give low values 1.04 | locus YBR023C, strain chs3, hits give low values 0.997 | locus YBR171W, strain sec66, hits give low values 1.01 | locus YBR229C, strain ROT2, hits give low values 1.01 | locus YBR231C, strain swc5, hits give low values 1.01 | locus YBR279W, strain paf1, hits give low values 0.994 | locus YCL011C, strain gbp2, hits give low values 0.992 | locus YCL016C, strain dcc1, hits give low values 0.976 | locus YCL029C, strain bik1, hits give low values 0.993 | locus YCL061C, strain MRC1 (second series), hits give low values 0.981 | locus YCL069W, strain vba3, hits give low values 0.994 | locus YCR088W, strain abp1, hits give low values 1 | locus YDL005C, strain med2, hits give low values 1 | locus YDL035C, strain GPR1, hits give low values 1.05 | locus YDL040C, strain nat1, hits give low values 0.995 | locus YDL074C, strain BRE1, hits give low values 1.03 | locus YDL101C, strain DUN1, hits give low values 1.01 | locus YDL185W, strain tfp1, hits give low values 0.993 | locus YDL192W, strain arf1, hits give low values 0.991 | locus YDR001C, strain nth1, hits give low values 0.995 | locus YDR069C, strain doa4, hits give low values 1.02 | locus YDR101C, strain arx1, hits give low values 0.979 | locus YDR137W, strain rgp1, hits give low values 0.98 | locus YDR150W, strain NUM1, hits give low values 1.01 | locus YDR159W, strain sac3, hits give low values 0.945 | locus YDR162C, strain NBP2, hits give low values 1.04 | locus YDR195W, strain ref2 0.995 | locus YDR297W, strain sur2, hits give low values 1.01 | locus YDR318W, strain mcm21, hits give low values 0.993 | locus YDR334W, strain swr1, hits give low values 1 | locus YDR335W, strain msn5, hits give low values 1 | locus YDR388W, hits give low values 0.99 | locus YDR392W, strain spt3, hits give low values 0.928 | locus YDR502C, strain sam2, hits give low values 0.991 | locus YEL003W, strain gim4, hits give low values 0.996 | locus YEL037C, strain rad23, hits give low values 0.998 | locus YEL061C, strain CIN8 (second series), hits give low values 1.01 | locus YEL061C, strain CIN8, hits give low values 1.01 | locus YER002W, strain NOP16, hits give low values 0.992 | locus YER015W, strain faa2, hits give low values 1 | locus YER016W, strain bim1, hits give low values 0.975 | locus YER110C, hits give low values 0.978 | locus YER111C, strain swi4, hits give low values 0.989 | locus YER155C, strain BEM2 (second series), hits give low values 1.02 | locus YER155C, strain BEM2, hits give low values 1.02 | locus YER167W, strain BCK2, hits give low values 1.02 | locus YFR010W, strain ubp6, hits give low values 1.01 | locus YGL078C, strain dbp3, hits give low values 0.984 | locus YGL086W, strain mad1, hits give low values 0.988 | locus YGL167C, strain pmr1, hits give low values 0.99 | locus YGL173C, strain kem1, hits give low values 1 | locus YGL227W, strain vid30, hits give low values 1 | locus YGL240W, strain doc1, hits give low values 1.03 | locus YGL248W, strain PDE1, hits give low values 1.02 | locus YGL253W, strain hxk2, hits give low values 0.966 | locus YGR078C, strain PAC10, hits give low values 1.01 | locus YGR135W, strain pre9, hits give low values 0.987 | locus YGR229C, strain SMI1, hits give low values 0.955 | locus YGR252W, strain gcn5, hits give low values 0.966 | locus YHR013C, strain ard1, hits give low values 0.982 | locus YHR027C, strain rpn1, hits give low values 0.98 | locus YHR030C, strain SLT2, hits give low values 1.01 and 1.05 | locus YHR079C, strain IRE1 (second series), hits give low values 0.984 | locus YHR079C, strain IRE1, hits give low values 1.06 | locus YHR094C, strain hxt1, hits give low values 0.985 | locus YHR129C, strain ARP1, hits give low values 1.01 | locus YHR142W, strain chs7, hits give low values 0.958 | locus YHR200W, strain rpn10, hits give low values 0.987 | locus YIL066C, strain RNR3, hits give low values 1.04 | locus YIL073C, strain SPO22, hits give low values 0.986 | locus YIL125W, strain kgd1, hits give low values 0.977 | locus YIR030C, strain dcg1, hits give low values 1 | locus YJL092W, strain hpr5, hits give low values 1.01 | locus YJL095W, strain BCK1 (second series), hits give low values 1 | locus YJL095W, strain BCK1, hits give low values 1.01 and 1.06 | locus YJL115W, strain asf1, hits give low values 1.02 | locus YJL129C, strain trk1, hits give low values 1 | locus YJL134W, strain LCB3, hits give low values 1.01 | locus YJL154C, strain vps35, hits give low values 0.991 | locus YJL164C, strain tpk1, hits give low values 0.975 | locus YJL166W, strain qcr8, hits give low values 1.01 | locus YJL168C, strain set2, hits give low values 0.994 | locus YJL187C, strain SWE1 (second series), hits give low values 1.01 | locus YJR043C, strain POL32, hits give low values 1.03 | locus YJR066W, strain TOR1, hits give low values 0.996
